Records with an inconclusive call do not appear. The source made the active and inactive calls. The call rests on the fitted dose curve; in most records, active means well fitted curve in the direction sought with a large enough effect; inconclusive means small, poorly fitted or top-dose-only effect, or another doubt; inactive means no such curve, though single readings can be large; an effect the other way counts as inactive or inconclusive.
Key:
[1] = target: Cellular tumor antigen p53 (Homo sapiens) (UniProt P04637); assay: Primary qHTS for small molecule compounds that upregulate eGFP-tagged delta133p53alpha (in N-terminal) cells. (AID 2060322); conditions: NCI-H358 eGFP-delta133p53alpha fluorescence, 24 h; activation: active compounds read high;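 further: 0% = DMSO vehicle and 100% = reference activator; nearly all actives have a fitted effect of over 75% in size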
Cellular tumor antigen p53 (Homo sapiens), sequence (P04637 whole entry, looked up): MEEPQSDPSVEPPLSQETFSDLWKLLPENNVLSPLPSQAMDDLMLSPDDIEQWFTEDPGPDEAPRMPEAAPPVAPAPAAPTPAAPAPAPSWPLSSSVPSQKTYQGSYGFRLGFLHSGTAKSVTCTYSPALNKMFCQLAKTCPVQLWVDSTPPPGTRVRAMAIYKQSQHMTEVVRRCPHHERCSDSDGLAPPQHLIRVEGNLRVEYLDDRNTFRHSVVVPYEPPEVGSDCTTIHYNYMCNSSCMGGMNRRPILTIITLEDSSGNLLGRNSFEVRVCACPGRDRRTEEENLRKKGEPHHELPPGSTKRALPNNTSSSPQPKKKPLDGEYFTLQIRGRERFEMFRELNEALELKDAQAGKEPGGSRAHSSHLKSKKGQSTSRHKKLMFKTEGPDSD
Procedure, shortened: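 NCI-H358 cells pre-induced 24 h with 10 ng/ml doxycycline to express N-terminal eGFP-delta133p53alpha, then dosed 24 h at 37C without doxycycline; fixed, Hoechst-stained, GFP intensity by laser scanning cytometry, normalized to DMSO (0%) and 57.5 uM 5-azacytidine (100%).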

[2] = target: Aldehyde dehydrogenase, mitochondrial (Homo sapiens) (UniProt P05091); assay: qHTS for Inhibitors of the Aldehyde Dehydrogenase Family (ALDH2) Primary screen (AID 2061308); conditions: ALDH2 enzyme inhibition qHTS, 1536-well; series mostly up to 56 µM;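 further: plate controls were vehicle for no effect and reference inhibitor for full effect; nearly all actives have a fitted effect of over 55% in size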
[3] = target: Retinaldehyde dehydrogenase 3 (Homo sapiens) (UniProt P47895); assay: qHTS for Inhibitors of the Aldehyde Dehydrogenase Family (ALDH1A3) Validation screen (AID 2061312); conditions: ALDH1A3 enzyme inhibition qHTS validation, fluorescence; series mostly up to 84.7 µM; further: on the % scale 0 is the no-effect control and ±100 the full control effect; nearly all actives have a fitted effect of over 45% in size
[4] = target: Retinaldehyde dehydrogenase 3 (Homo sapiens) (UniProt P47895); assay: qHTS for Inhibitors of the Aldehyde Dehydrogenase Family (ALDH1A3) Primary screen (AID 2061315); conditions: ALDH inhibition qHTS; series mostly up to 56 µM;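 further: plate controls were DMSO vehicle for no effect and reference inhibitor for full effect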

COC(=O)CC1CC(c2ccc(O)cc2)=NO1 (configuration not stated)
inactive: activation [1] -0.955% | Potency [2] | Potency [3] | Potency [4]

CC(C)(C)NCC(O)COc1cccc2c1CCCC2=O (configuration not stated)
inactive: activation [1] -7.64% | Potency [2] | Potency [3] | Potency [4]

O=C(COc1ccc(C(=O)c2ccccc2)cc1)NC1CCN(Cc2ccccc2)CC1
inactive: activation [1] -6.68% | Potency [2] | Potency [3] | Potency [4]

NCc1c[nH]c(=S)n1C1CCc2c(F)cc(F)cc2C1 (configuration not stated)
inactive: activation [1] -0.477% | Potency [2] | Potency [3] | Potency [4]

CCCC(C(=O)O)c1c(C)nc2ccc(Cl)cc2c1-c1ccccc1 (configuration not stated)
inactive: activation [1] -1.91% | Potency [2] | Potency [3] | Potency [4]

O=S(=O)(Nc1cc(Cl)c(Oc2cnc3ccccc3c2)c(Cl)c1)c1ccc(Cl)cc1Cl
inactive: activation [1] -4.77% | Potency [2] | Potency [3] | Potency [4]

CC1CCN(c2cc(NC(=O)c3ccccc3)ncn2)CC1
inactive: activation [1] 22.4% | Potency [2] | Potency [3] | Potency [4]

CC(C)c1ccc(-c2cc(=O)c3ccccc3o2)cc1
inactive: activation [1] -14.8% | Potency [2] | Potency [3] | Potency [4]
